According to PubChem BioAssay (NCATS):
Results filed as inconclusive are left out. The source made the active and inactive calls. Unless noted, the call rests on the fitted dose curve; in most records, active means well fitted curve in either direction with a large enough effect (not every such curve was filed as active); inconclusive means small, poorly fitted or top-dose-only effect, or another doubt; inactive means flat fitted curve, though single readings scatter.

Assays:
[1] = molecular target: Lysosomal acid glucosylceramidase (Homo sapiens) (UniProt P04062); experiment: Glucocerebrosidase-p2 (AID 348; in the data active means potency below about 10 µM; further: potency means the concentration at half of the fitted maximal effect); conditions: purified GBA, blue fluorogenic substrate, 40 min
Method in brief: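 Compounds titrated from 0.6 nM upwards against 0.2 nM enzyme in pH 5.9 citric acid/KH2PO4, taurocholate, tween-20; blue fluorogenic substrate 80 uM, 40 min room temperature, stopped and read Ex 365/Em 440 for AC50.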

[2] = molecular target: Cytochrome P450 1A2 (Homo sapiens) (UniProt P05177); experiment: p450-cyp1a2 (AID 410; calls by dose curve; further: potency means the concentration at half of the fitted maximal effect;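 on activity change, negative = inhibition: -100% = full effect of reference inhibitor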); conditions: recombinant CYP1A2, luciferin-ME demethylation, luminescence; series mostly up to 11.4 µM
Method in brief: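 Inhibition was calculated relative to 57 uM furafylline (full inhibition). The reaction used human CYP1A2 at 20nM with Luciferin-ME at its Km, 100uM, driven by an NADPH-regenerating system for 60 min at room temperature.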

[3] = molecular target: Glucocorticoid receptor (Homo sapiens) (UniProt P04150); experiment: GR-GFP Redistribution (AID 450;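 active means compounds whose dose series gives a full or clear partial fitted curve of increased nuclear translocation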; further: potency means the concentration at half of the fitted maximal effect); conditions: U2OS GR-GFP nuclear translocation, laser cytometry, 2 h
[4] = molecular target: Glucocorticoid receptor (Homo sapiens) (UniProt P04150); experiment: GR-EFC Redistribution (AID 451; calls by dose curve; further: potency means the concentration at half of the fitted maximal effect); conditions: CHO-K1 GR-EFC translocation, beta-gal luminescence, 2 h
Method in brief: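 CHO-K1 cells stably expressing nuclear-localized β-gal enzyme acceptor and GR fused C-terminally to the enzyme donor fragment; ligand-driven nuclear translocation restores β-gal by complementation. Compounds titrated up to 46 uM final, 2 h at 37 °C; luminescence read.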

[5] = molecular target: 3',5'-cyclic-AMP phosphodiesterase 4B (Homo sapiens) (UniProt Q07343); experiment: qHTS Assay for Inhibitors of PDE-IV (AID 607; active means well fitted activation curve with a large enough effect in the main read-out, with a control signal flat, not every such curve was filed as active; further: % of control where 0% means no effect); conditions: HEK293 ACTOne CNG channel cells, membrane potential fluorescence; series mostly up to 22.9 µM
Method in brief: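 Live HEK293 cells with a modified cyclic nucleotide-gated (CNG) channel report intracellular cAMP via membrane-potential dye fluorescence (ex 535/em 590 nm). Endogenous PDE-IV was targeted. Compounds were tested at up to 22.9 uM final; RO 20-1724 100 uM served as control.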

[6] = molecular target: Cytochrome P450 3A4 (Homo sapiens) (UniProt P08684); experiment: qHTS Assay for Activators of Cytochrome P450 3A4 (AID 885; active means well fitted curve in the direction sought with a large enough effect; an effect the other way counts as inactive or inconclusive; further: nearly all actives have a fitted effect of over 65% in size); conditions: recombinant CYP3A4, Luciferin-PPXE luminescence, 60 min; series mostly up to 11.4 µM
Method in brief: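 Quantitative HTS format: compounds preincubated with 20nM human CYP3A4 and Luciferin-PPXE substrate at KM, reaction started by NADPH regeneration, stopped after 60 min, luciferase luminescence read 20 min later.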

[7] = Stat Signaling Pathway (AID 446); conditions: ME-180 SIE beta-lactamase reporter, IL-6 stimulated, 5 h; at 7.69 µM (top of the series) unless noted;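 further: ME-180 cervical cancer cells given 40 pM IL-6 alongside compound; SIE-controlled beta-lactamase reporter measured as 460/530 nm FRET emission ratio; on the % scale 0 is the no-effect control and ±100 the full control effect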
Method in brief: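 IL-6/STAT signaling read in ME-180 cells via an SIE beta-lactamase reporter. Stimulus was 40 pM IL-6 (its AC50) for 5 hrs, so both activation and inhibition register.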

[8] = molecular target: Mitogen-activated protein kinase 10 (Mus musculus) (UniProt Q61831); experiment: JNK3 AlphaScreen Assay (AID 530); conditions: JNK3 lysate, c-Jun phosphorylation; series mostly up to 11.4 µM;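 further: kinase came from lysate of stimulated human HepG2 cells; signal reports phosphorylation of biotinylated GST-cJun 1-79 at Ser73 with 10 µM ATP; on the % scale 0 is the no-effect control and ±100 the full control effect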
Method in brief: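 JNK3 came from HepG2 lysates pre-activated with IL-1beta and TNF-alpha and phosphorylated biotinylated GST-cJun (1-79) at 10 uM ATP, pH 7.6, room temperature. Compounds were titrated. AlphaScreen signal used anti-phospho-cJun (Ser73) antibody.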

[9] = NFAT Signaling Pathway (AID 444); conditions: Jurkat NFAT-bla M1, carbachol, beta-lactamase ratio, 5 h; at 7.69 µM (top of the series) unless noted;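 further: carbachol stimulus at about its EC50 of 1 µM final; on the % scale 0 is the no-effect control and ±100 the full control effect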
Method in brief: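 Jurkat cells carrying an NFAT-driven β-lactamase reporter and co-transfected muscarinic M1 receptor were treated with compound plus carbachol (1 uM final, an EC50 level) for 5 h at 37 °C. CCF4 loading followed for 1 h at RT; 460/530 nm ratio gave %activity.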

[10] = molecular target: Cytochrome P450 2D6 (Homo sapiens) (UniProt P10635); experiment: qHTS Assay for Inhibitors and Substrates of Cytochrome P450 2D6 (AID 891; active means well fitted curve in the direction sought with a large enough effect; an effect the other way counts as inactive or inconclusive; further: potency means the concentration at half of the fitted maximal effect; nearly all actives have a fitted effect of over 60% in size); conditions: recombinant CYP2D6, luciferin-ME EGE luminescence; series mostly up to 11.4 µM
Method in brief: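 Human CYP2D6 (5 nM) with 30 uM Luciferin-ME EGE (at Km) in 100 mM KPO4, compound preincubated 10 min, then NADPH regeneration system for 60 min at room temperature. Luciferin read by luminescence; normalized to 1.43 uM quinidine.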

[11] = molecular target: Cytochrome P450 2C19 (Homo sapiens) (UniProt P33261); experiment: qHTS Assay for Inhibitors and Substrates of Cytochrome P450 2C19 (AID 899; active means well fitted curve in the direction sought with a large enough effect; an effect the other way counts as inactive or inconclusive; further: potency means the concentration at half of the fitted maximal effect; nearly all actives have a fitted effect of over 60% in size); conditions: recombinant CYP2C19, luciferin-H EGE luminescence; series mostly up to 11.4 µM
Method in brief: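 NADPH-dependent conversion of Luciferin-H EGE (10uM, at KM) by 5nM enzyme in 50mM KPO4, 60 min at 37C following 10 min compound preincubation. Stopped with luciferin detection buffer; luminescence read after 20 min.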

[12] = AP1 Signaling Pathway (AID 357); conditions: ME-180 (cervical carcinoma) AP-1-bla reporter, EGF-induced, beta-lactamase ratio, 5 h; at 7.69 µM (top of the series) unless noted;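 further: ME-180 reporter cells stimulated with EGF at its EC50 level; on the % scale 0 is the no-effect control and ±100 the full control effect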
Method in brief: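 AP-1-bla ME-180 cells, Opti-MEM + 0.5% dialyzed FBS, plated overnight 37 °C. Cpd titration + EC50 EGF, 5 h 37 °C. CCF4 2.5 h RT; ex 405, em 460/530 ratio → %activity, AC50.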

[13] = molecular target: Guanine nucleotide-binding protein G(i) subunit alpha-1 (Homo sapiens) (UniProt P63096); experiment: qHTS Assay for Inhibitors of RGS12 GoLoco Motif Activity (Green Fluorophore) (AID 879; active means well fitted curve in the direction sought with a large enough effect; an effect the other way counts as inactive or inconclusive;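 further: 0% = labeled peptide with Gαi1 and full inhibition = labeled peptide alone without protein; negative values mean loss of peptide binding seen as reduced polarization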); conditions: Galphai1/FITC-RGS12 GoLoco peptide, fluorescence polarization; series mostly up to 57.1 µM
Method in brief: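 Fluorescence polarization assay: 50 nM Gαi1 with 10 nM FITC-labeled RGS12 GoLoco peptide in 10 mM Tris pH 7.5, 150 mM NaCl, 0.1 mM GDP, 0.05% NP40, 10 min at room temperature with compound.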

[14] = molecular target: Muscarinic acetylcholine receptor M1 (Rattus norvegicus) (UniProt P08482); experiment: qHTS Assay for Antagonists of Acetylcholine Muscarinic M1 Receptor: Measurement of IP-One Response (AID 944; active means well fitted curve in the direction sought with a large enough effect; an effect the other way counts as inactive or inconclusive; further: nearly all actives have a fitted effect of over 75% in size); conditions: CHO-M1 cells, IP-One HTRF, antagonist mode; series mostly up to 46.1 µM
Method in brief: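 Steps: plate transfected CHO-M1 cells overnight; add test compound, 10 min; add carbachol (200 nM, EC80) in stimulation buffer with LiCl; incubate 30 min; add labelled IP1 tracer and anti-IP1 antibody in lysis buffer; read HTRF after 10 min.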

[15] = molecular target: Pyruvate kinase (Leishmania mexicana) (UniProt Q27686); experiment: qHTS Validation Assay for Inhibitors of Leishmania Mexicana Pyruvate Kinase (AID 945; active means well fitted curve in the direction sought with a large enough effect; an effect the other way counts as inactive or inconclusive;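 further: 0% = DMSO only neutral control wells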); conditions: purified L. mexicana pyruvate kinase, enzyme activity, E451W mutant enzyme; series mostly up to 57.5 µM
Method in brief: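 Eight-point qHTS titrations in triplicate, data normalized to DMSO neutral control. Reaction: 0.2 nM LmPYK E451W mutant, 0.5 mM PEP, 0.1 mM ADP, 7 mM MgCl2, pH 7.2, one hour at room temperature; luminescent ATP detection.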

[16] = molecular target: Pyruvate kinase PKM (Homo sapiens) (UniProt P14618); experiment: qHTS Assay for Activators of Human Muscle Pyruvate Kinase (AID 954; active means well fitted curve in the direction sought with a large enough effect, not every such curve was filed as active;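 further: 0% = uninhibited enzyme and -100% = no enzyme or full thiadiazolimine inhibition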); conditions: purified human muscle pyruvate kinase, luciferase-coupled luminescence, 1 h; series mostly up to 57.5 µM
Method in brief: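 Enzyme was run at intermediate activity so both inhibitors and activators could be detected. ATP formed from ADP and PEP by 0.1 nM human PKM2 during a 1 h room-temperature incubation was quantified by coupled luciferase luminescence.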

[17] = molecular target: Alpha-galactosidase A (Homo sapiens) (UniProt P06280); experiment: Counterscreen for Glucocerebrosidase Inhibitors: qHTS Assay for Human alpha-Galactosidase at pH 4.5 (AID 992; active means well fitted curve in the direction sought with a large enough effect; an effect the other way counts as inactive or inconclusive; further: 0% is about no effect); conditions: purified enzyme, fluorogenic substrate; series mostly up to 76.9 µM
Method in brief: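 Read-out is 4-methylumbelliferone fluorescence (365 nm excitation, 440 nm emission) after a pH 10 NaOH/glycine stop. Reactions held 2 nM enzyme and 80 uM substrate at pH 4.5 for 20 min at room temperature.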

[18] = molecular target: alpha-glucosidase (Oryza sativa, rice) (UniProt Q653V4); experiment: Counterscreen for Glucocerebrosidase Inhibitors: qHTS Assay for Rice alpha-Glucosidase at pH 5.0 (AID 997; active means well fitted curve in the direction sought with a large enough effect; an effect the other way counts as inactive or inconclusive;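 further: 0% = full activity with enzyme and -100% = basal without enzyme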); conditions: rice alpha-glucosidase enzyme activity; series mostly up to 76.9 µM
Method in brief: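 Rice alpha-glucosidase (4 nM final) with 400 uM 4-methylumbelliferyl-alpha-D-glucopyranoside in citrate buffer pH 5.0, 20 min at room temperature, stopped at pH 10; fluorescence 365/440 nm, compounds 0.7 nM–77 uM, AC50 from Hill fits.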

Chain of Lysosomal acid glucosylceramidase (Homo sapiens) (P04062 whole entry, looked up): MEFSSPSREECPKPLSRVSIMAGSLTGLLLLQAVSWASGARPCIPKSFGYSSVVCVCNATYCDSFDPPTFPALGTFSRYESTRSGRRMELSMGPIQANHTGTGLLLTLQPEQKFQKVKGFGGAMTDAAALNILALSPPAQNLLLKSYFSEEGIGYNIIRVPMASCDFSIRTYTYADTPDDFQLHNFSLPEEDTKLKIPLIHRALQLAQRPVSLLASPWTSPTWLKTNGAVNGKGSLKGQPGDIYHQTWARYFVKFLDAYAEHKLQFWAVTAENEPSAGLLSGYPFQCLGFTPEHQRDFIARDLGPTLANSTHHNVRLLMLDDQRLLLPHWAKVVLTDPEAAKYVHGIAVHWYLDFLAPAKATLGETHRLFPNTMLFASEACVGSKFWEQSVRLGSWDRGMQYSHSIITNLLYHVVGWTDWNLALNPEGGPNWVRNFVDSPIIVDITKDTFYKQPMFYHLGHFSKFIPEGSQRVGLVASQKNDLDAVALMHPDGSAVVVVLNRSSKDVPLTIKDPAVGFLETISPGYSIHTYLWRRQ
Chain of Cytochrome P450 3A4 (Homo sapiens) (P08684 whole entry, looked up): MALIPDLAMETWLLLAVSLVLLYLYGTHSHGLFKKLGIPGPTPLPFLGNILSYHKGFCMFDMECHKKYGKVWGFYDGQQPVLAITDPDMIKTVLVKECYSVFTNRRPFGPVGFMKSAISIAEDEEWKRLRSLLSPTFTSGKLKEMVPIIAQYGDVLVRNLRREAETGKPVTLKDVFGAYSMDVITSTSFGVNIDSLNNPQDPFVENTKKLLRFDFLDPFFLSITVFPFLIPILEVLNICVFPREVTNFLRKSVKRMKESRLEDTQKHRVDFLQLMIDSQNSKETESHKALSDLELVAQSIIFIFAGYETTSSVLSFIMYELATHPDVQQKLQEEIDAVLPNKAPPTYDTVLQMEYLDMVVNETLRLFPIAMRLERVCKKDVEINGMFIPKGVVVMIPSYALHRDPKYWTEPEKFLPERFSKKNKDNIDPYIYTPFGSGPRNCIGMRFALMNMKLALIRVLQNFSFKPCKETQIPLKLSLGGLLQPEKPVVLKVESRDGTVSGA
Chain of Glucocorticoid receptor (Homo sapiens) (P04150 whole entry, looked up, the tested form may be a part): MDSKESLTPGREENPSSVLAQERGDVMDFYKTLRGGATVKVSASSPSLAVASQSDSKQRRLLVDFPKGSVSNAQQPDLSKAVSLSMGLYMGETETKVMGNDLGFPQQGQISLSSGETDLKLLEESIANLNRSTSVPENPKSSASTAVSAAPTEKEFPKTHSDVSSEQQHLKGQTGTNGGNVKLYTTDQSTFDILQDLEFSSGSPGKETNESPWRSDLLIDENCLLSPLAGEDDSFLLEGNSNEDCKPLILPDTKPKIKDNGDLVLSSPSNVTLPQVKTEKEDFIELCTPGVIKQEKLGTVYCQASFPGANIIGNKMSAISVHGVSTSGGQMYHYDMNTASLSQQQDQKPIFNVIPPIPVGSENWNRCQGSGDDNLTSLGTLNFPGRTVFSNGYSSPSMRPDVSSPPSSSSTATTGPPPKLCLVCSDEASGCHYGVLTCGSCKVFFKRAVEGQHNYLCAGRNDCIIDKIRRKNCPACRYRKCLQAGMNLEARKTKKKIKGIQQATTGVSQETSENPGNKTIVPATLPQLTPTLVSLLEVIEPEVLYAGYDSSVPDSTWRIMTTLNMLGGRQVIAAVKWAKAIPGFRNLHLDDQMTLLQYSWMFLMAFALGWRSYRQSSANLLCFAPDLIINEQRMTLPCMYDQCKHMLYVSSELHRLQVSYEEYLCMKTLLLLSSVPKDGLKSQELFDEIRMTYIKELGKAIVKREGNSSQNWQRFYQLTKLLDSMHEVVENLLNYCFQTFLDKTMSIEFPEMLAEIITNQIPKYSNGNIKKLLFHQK
Chain of Cytochrome P450 1A2 (Homo sapiens) (P05177 whole entry, looked up): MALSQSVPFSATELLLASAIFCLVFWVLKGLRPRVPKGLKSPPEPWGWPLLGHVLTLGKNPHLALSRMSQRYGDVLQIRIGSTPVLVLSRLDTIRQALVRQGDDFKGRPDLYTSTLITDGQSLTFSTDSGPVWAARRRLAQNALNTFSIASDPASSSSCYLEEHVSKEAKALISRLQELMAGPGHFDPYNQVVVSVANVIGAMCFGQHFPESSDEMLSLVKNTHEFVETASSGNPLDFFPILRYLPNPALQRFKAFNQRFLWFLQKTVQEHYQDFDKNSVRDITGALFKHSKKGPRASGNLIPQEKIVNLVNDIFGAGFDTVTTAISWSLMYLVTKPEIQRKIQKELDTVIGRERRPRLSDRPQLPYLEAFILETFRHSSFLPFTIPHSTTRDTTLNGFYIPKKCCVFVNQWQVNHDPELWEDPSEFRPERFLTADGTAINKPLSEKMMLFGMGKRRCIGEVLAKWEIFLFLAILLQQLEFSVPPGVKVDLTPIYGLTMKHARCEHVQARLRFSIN
Chain of 3',5'-cyclic-AMP phosphodiesterase 4B (Homo sapiens) (Q07343 whole entry, looked up): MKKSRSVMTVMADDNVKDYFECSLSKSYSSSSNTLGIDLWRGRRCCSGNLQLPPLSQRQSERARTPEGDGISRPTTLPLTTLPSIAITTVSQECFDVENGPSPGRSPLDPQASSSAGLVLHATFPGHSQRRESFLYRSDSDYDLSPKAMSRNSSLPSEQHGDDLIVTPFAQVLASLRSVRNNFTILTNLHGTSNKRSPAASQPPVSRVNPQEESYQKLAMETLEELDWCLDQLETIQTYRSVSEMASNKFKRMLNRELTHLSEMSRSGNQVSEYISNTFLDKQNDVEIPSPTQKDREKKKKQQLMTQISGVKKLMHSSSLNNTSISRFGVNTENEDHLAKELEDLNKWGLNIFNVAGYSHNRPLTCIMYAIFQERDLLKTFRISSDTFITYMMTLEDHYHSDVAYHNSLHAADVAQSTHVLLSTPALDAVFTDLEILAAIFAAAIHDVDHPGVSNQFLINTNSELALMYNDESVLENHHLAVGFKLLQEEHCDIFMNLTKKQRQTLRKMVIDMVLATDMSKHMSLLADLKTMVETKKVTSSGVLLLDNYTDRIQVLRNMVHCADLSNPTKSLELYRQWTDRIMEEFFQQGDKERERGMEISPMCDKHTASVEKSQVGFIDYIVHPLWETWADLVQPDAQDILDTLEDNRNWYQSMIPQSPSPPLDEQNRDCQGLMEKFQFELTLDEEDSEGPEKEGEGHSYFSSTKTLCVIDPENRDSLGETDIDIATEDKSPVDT
Chain of Cytochrome P450 2D6 (Homo sapiens) (P10635 whole entry, looked up): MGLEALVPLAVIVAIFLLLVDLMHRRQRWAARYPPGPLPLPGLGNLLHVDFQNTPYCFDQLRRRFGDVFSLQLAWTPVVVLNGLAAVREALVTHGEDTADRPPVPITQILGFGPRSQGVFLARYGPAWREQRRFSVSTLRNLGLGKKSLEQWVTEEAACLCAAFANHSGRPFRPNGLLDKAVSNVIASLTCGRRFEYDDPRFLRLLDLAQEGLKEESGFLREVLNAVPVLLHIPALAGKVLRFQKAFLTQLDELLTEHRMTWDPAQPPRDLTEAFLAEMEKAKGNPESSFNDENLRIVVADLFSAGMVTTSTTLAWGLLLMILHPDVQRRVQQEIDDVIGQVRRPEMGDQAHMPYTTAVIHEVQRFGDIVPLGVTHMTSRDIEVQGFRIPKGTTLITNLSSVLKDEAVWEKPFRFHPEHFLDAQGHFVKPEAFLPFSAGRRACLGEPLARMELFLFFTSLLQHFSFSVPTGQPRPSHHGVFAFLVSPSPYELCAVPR
Chain of Muscarinic acetylcholine receptor M1 (Rattus norvegicus) (P08482 whole entry, looked up): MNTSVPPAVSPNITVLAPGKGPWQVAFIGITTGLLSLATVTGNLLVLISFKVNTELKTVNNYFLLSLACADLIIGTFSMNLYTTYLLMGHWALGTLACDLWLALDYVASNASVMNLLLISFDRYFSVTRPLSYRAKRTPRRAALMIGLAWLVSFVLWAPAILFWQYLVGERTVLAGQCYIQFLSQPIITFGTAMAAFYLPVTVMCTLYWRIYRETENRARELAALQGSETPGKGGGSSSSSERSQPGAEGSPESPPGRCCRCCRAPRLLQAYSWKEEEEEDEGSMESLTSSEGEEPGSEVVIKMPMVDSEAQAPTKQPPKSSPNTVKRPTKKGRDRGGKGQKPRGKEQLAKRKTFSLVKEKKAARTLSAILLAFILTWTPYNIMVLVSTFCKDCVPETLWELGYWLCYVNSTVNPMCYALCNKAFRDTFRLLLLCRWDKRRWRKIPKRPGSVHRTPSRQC
Chain of Guanine nucleotide-binding protein G(i) subunit alpha-1 (Homo sapiens) (P63096 whole entry, looked up): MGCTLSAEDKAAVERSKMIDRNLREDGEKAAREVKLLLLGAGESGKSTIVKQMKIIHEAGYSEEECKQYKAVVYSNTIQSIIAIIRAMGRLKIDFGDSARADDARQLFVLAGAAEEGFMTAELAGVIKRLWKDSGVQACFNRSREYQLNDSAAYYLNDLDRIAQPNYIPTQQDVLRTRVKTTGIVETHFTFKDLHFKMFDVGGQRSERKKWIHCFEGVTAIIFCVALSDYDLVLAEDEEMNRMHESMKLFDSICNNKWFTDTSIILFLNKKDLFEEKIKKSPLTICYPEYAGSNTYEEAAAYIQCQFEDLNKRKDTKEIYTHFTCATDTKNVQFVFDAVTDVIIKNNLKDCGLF
Chain of Pyruvate kinase (Leishmania mexicana) (Q27686 2-499 E452W): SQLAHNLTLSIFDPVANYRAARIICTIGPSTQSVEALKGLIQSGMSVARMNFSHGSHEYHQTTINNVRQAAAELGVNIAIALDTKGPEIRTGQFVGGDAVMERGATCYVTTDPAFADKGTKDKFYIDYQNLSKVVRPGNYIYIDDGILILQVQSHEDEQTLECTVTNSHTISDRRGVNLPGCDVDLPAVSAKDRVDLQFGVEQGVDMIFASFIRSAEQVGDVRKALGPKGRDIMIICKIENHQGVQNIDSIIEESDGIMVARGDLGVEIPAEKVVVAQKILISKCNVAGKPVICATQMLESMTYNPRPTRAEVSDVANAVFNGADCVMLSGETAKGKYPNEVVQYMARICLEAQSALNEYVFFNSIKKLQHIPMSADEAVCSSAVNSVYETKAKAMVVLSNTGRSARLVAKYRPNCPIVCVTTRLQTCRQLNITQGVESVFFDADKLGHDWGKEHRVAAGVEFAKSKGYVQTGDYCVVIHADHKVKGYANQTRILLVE

NS(=O)(=O)c1ccc(N=Nc2cc3ccccc3c(C(=O)O)c2O)cc1
inactive: Potency [1] > 11.4 µM | Potency [3] > 46 µM | Potency [4] > 9.22 µM | Potency [5] | Potency [6]
active: Potency [2] 1 µM

CC(CO)(CO)N=Cc1cc(I)cc(I)c1O
inactive: Potency [1] > 11.4 µM | activity, negative = inhibition [7] -24.6% | Potency [3] > 46 µM | Potency [4] > 9.22 µM | Potency [8] | Potency [5]

Nc1ncnc2c([C@@H]3O[C@@H](CO)[C@H](O)[C@@H]3O)nsc12
inactive: Potency [1] > 11.4 µM | activity change, negative = inhibition [2] -16.8% [at 2.29 µM] | Potency [3] > 46 µM | Potency [4] > 9.22 µM | Potency [8] | Potency [5]

CCNc1ncc2nc(CCc3ccccc3)c(=O)n(-c3ccc(OC)cc3)c2n1
active: Potency [10] 0.251 µM
inactive: Potency [1] > 11.4 µM | activity change, negative = inhibition [9] -12.3% | activity, negative = inhibition [7] -3.89% | Potency [3] > 9.22 µM | Potency [4] > 46 µM | Potency [8] | Potency [6]

CC(C)c1ccc(O)c(O)c(=O)c1 (tested in a mixture with another compound)
inactive: Potency [1] > 11.4 µM | activity, negative = inhibition [7] 4.84% | Potency [3] > 46 µM | Potency [4] > 9.22 µM | Potency [8] | Potency [5]

Oc1ccc(CNCc2ccccc2)c2cccnc12
active: Potency [10] 1.58 µM
inactive: Potency [1] > 11.4 µM | activity change, negative = inhibition [9] -26.9% | activity, negative = inhibition [7] 10.2% | Potency [3] > 46 µM | Potency [4] > 9.22 µM | Potency [8] | Potency [5]

OC[C@H](S)CS
inactive: Potency [1] > 11.4 µM | activity, negative = inhibition [7] 5.31% | Potency [3] > 46 µM | Potency [4] > 9.22 µM | Potency [8] | Potency [5]

CN1CCN(c2ncc3nc(-c4ccccc4)c(=O)n(Cc4ccc(F)cc4)c3n2)CC1
inactive: Potency [1] > 11.4 µM | Potency [2] | Potency [3] > 9.22 µM | Potency [4] > 46 µM | Potency [8] | Potency [5]

C[C@H]1CC(C)(C)C[C@@](OCCN2CCCCC2)(c2ccccc2)C1
active: Potency [10] 0.631 µM
inactive: Potency [1] > 11.4 µM | Potency [2] | activity, negative = inhibition [7] 7.87% | Potency [3] > 46 µM | Potency [4] > 9.22 µM | Potency [8] | Potency [6]

COc1cccc(Nc2ncc3nc(CCc4ccccc4)c(=O)n(C[C@H]4CCCO4)c3n2)c1
inactive: Potency [1] > 11.4 µM | activity change, negative = inhibition [9] -6.15% | activity, negative = inhibition [7] -12.8% | Potency [3] > 9.22 µM | Potency [4] > 46 µM | Potency [8]

O=C1/C(=C/c2ccccc2)[C@@H](NC2CCCCC2)c2ccccc21
active: Potency [2] 1 µM | Potency [11] 1.26 µM
inactive: Potency [1] > 11.4 µM | Potency [4] > 9.22 µM | Potency [8] | Potency [5]

Oc1c(C(O)(c2ccccc2)c2ccc3ccccc3c2O)ccc2ccccc12
active: Potency [2] 1 µM | Potency [11] 0.794 µM
inactive: Potency [1] > 11.4 µM | activity, negative = inhibition [7] -10.4% | Potency [3] > 46 µM | Potency [4] > 9.22 µM | Potency [5]

COCCn1c(=O)c(-c2cccc(C#N)c2)nc2cnc(N3CCNCC3)nc21
inactive: Potency [1] > 11.4 µM | Potency [3] > 9.22 µM | Potency [4] > 46 µM | Potency [8] | Potency [5] | Potency [6]
active: Potency [2] 10 µM

Cc1cccc(Cl)c1NC[C@H](O)CN1CCN(C)CC1
inactive: Potency [1] > 11.4 µM | activity change, negative = inhibition [9] -10.1% | activity, negative = inhibition [7] 6.35% | Potency [3] > 46 µM | Potency [4] > 9.22 µM | Potency [8] | Potency [5]

CN1CCc2cc(Cl)c(O)cc2[C@H](c2ccccc2)C1
inactive: activity change, negative = inhibition [12] 15.7% [at 38 µM] | activity change, negative = inhibition [9] -3.81% [at 38 µM] | activity, negative = inhibition [7] 19.6% [at 38 µM] | Potency [3] > 46 µM | Potency [4] > 46 µM | Potency [8] | Potency [5] | outcome [13] | Potency [14] | outcome [15] | outcome [16] | outcome [17] | Potency [18]
active: Potency [2] 31.6 µM | Potency [10] 0.631 µM

N=c1ccn2c(n1)O[C@@H]1[C@@H](O)[C@H](CO)O[C@H]12
inactive: activity change, negative = inhibition [12] -4.43% [at 38 µM] | Potency [2] | activity change, negative = inhibition [9] -5.26% [at 38 µM] | activity, negative = inhibition [7] 0.604% [at 38 µM] | Potency [3] > 46 µM | Potency [4] > 46 µM | Potency [8] | Potency [5] | outcome [13] | Potency [14] | outcome [15] | outcome [16] | outcome [17] | Potency [18]
